From PubChem BioAssay AID1851 (National Center for Advancing Translational Sciences (NCATS), 2009)
Where “and” joins values, the source holds several entries; their conditions need not be identical. Identical values can stand only once. The whole screen tested about 16,000 compounds, of which about 2,600 (16%) were called active. Inconclusive results (about 20%) are left out. What follows is part of a selection rich in actives, with near analogues and random picks from the rest. A number with no mark means an inactive call. Calls follow the shape of the dose curve; as a rule, active = well fitted curve in the direction sought with a large enough effect; inconclusive = small, poorly fitted or top-dose-only effect, or effect the other way; inactive = no such curve, though single readings can be large or run the other way.
% is scaled to controls: 0 for no effect and ±100 for the full control effect.

These compounds were tested against Cytochrome P450 2D6 (Homo sapiens) (UniProt P10635) (assay: Cytochrome panel assay with activity outcomes). Settings: recombinant CYP, pro-luciferin dealkylation, luminescence, p450-cyp2d6; series mostly up to 57.1 µM; activity, negative = inhibition: at the top concentration.
Chain of Cytochrome P450 2D6 (Homo sapiens) (P10635 whole entry, looked up): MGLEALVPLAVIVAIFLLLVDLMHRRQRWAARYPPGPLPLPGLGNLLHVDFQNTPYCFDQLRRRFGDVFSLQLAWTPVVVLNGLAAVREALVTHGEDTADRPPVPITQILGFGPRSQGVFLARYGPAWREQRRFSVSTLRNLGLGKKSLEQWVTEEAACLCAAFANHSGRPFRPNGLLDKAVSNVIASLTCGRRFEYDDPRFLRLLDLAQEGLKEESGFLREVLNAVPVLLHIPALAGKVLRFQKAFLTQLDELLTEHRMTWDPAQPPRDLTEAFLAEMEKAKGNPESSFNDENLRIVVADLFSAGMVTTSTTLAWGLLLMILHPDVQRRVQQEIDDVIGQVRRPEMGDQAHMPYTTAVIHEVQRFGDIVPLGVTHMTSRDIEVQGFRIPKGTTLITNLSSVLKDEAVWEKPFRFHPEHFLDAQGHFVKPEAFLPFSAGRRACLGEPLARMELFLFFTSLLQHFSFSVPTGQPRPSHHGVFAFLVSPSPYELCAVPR
`C[Se]C[C@@H](N)C(=O)O` was tested, and the “activity, negative = inhibition” value was 15.1%.
With `NC[C@@H](Cc1ccccc1)P(=O)(O)O` the activity, negative = inhibition was -3.95% [at 11.4 µM].
For `C=CCN1CC[C@@]23c4c5ccc(O)c4O[C@H]2/C(=N\N=C2/CC[C@@]4(O)[C@H]6Cc7ccc(O)c8c7[C@@]4(CCN6CC=C)[C@@H]2O8)CC[C@]3(O)[C@@H]1C5`, the “activity, negative = inhibition” value was -18.6%.
`C[C@]1(C(=O)O)[C@@H]2CC[C@@H](O2)[C@@]1(C)C(=O)O` was tested, and the “activity, negative = inhibition” value was -0.463%.
`O=C1NC(=O)N(CCNc2ncc(C(F)(F)F)cc2Cl)C(=O)C1/C=N/OCc1c(F)cccc1Cl` (configuration not stated) was tested, and the “activity, negative = inhibition” value was -4.63%.
For `CC1(C)N=C(N)N=C(N)N1c1cccc(C(=O)Nc2ccc(S(=O)(=O)F)cc2)c1`, the AC50 was 2 µM (active).
Compound `CCCCCC[C@H]1C(=O)O[C@H](C)[C@H](NC(=O)c2cccc(NC=O)c2O)C(=O)O[C@@H](C)[C@H]1OC(=O)CC(C)C` has an activity, negative = inhibition of -19.5% [at 25.6 µM].
With `C[C@@H]1[C@@H](C)N1C[C@H](O)Cn1ccnc1[N+](=O)[O-]` (some centres not stated) the “activity, negative = inhibition” value was 4.54% [at 11.4 µM].
`N#CCCN` was tested, and the “activity, negative = inhibition” value was 1.7%.
`CC(=NCCN1CCOCC1)c1c(O)n(Cc2ccccc2)c(=O)[nH]c1=O` was tested, and the “activity, negative = inhibition” value was -0.802%.
`CC[N+](C)(C)c1cccc(O)c1` was tested, and the “activity, negative = inhibition” value was 10.6%.
With `CP(=O)(O)C1=CCNCC1` the “activity, negative = inhibition” value was -1.3%.
`O=C(O)/C=C\c1ccc[c]([Sb](=[O])([OH])[OH])c1` showed an activity, negative = inhibition of -6.51% [at 11.4 µM].
In the case of `COC(=O)C1(C)C=C2C(=C(C)C(=O)C2C)CN1` (configuration not stated), the “activity, negative = inhibition” value is reported as -5.73%.
With `c1ccc2c(c1)[I+]c1ccccc1-2` the AC50 was 3.98 µM (active) and 794 nM (active).
In the case of `O=C(c1ccncc1)N1CCC2(CC1)CN(Cc1ccccc1)C2`, the AC50 is reported as 6.31 µM (active).
For `CN(C)Cc1c[nH]c2ccccc12`, the AC50 was 0.158 µM (active).
`NCC[C@H](O)C(=O)N[C@H]1C[C@@H](N)[C@@H](O[C@H]2O[C@@H](CN)[C@@H](O)[C@@H](O)[C@@H]2N)[C@@H](O[C@H]2O[C@@H](CO)[C@@H](O)[C@@H]2O)[C@@H]1O` was tested, and the “activity, negative = inhibition” value was 2.47% [at 25.6 µM].
For `O=c1[nH]c(=O)n(CCc2ccc(F)cc2)c(O)c1C=NCCCN1CCOCC1`, the “activity, negative = inhibition” value was -11.6%.
`N[C@@]1(C(=O)O)CC[C@H](C(=O)O)C1` was tested, and the AC50 was “inactive”.
In the case of `c1ccc(N2CCCC3(CCNCC3)C2)cc1`, the AC50 is reported as 7.94 µM (active).
For `Brc1c(NC2=NCCN2)ccc2nccnc12`, the “activity, negative = inhibition” value was -11.4%.
`c1ccc(C[C@@H](c2ccccc2)N2CCCCC2)cc1` was tested, and the AC50 was 2 µM (active).
In the case of `C[C@]12CCC3c4ccc(OCC(=O)O)cc4CCC3C1CCC2=O` (some centres not stated), the activity, negative = inhibition is reported as 12.6% [at 11.4 µM].
`CCCC(CCC)C(=O)O` was tested, and the AC50 was “inactive”.
With `O=C(O)[C@H]1CCN1` the “activity, negative = inhibition” value was -3.77%.
For `O=C(C1CC(=O)N(C2CCCC2)C1)N1CCC2(CC1)OCCO2` (configuration not stated), the “activity, negative = inhibition” value was 13.9%.
`O=P(O)(O)CCP(=O)(O)O` showed an activity, negative = inhibition of 10.1% [at 11.4 µM].
With `CC(C)(O)/C=C\C(=O)[C@](C)(O)[C@H]1[C@H](O)C[C@]2(C)[C@@H]3CC=C4[C@@H](C=C(O)C(=O)C4(C)C)[C@]3(C)C(=O)C[C@@]12C` the “activity, negative = inhibition” value was -2.8% [at 11.4 µM].
`CC(C)[C@]1(O)[C@@H](OC(=O)c2ccc[nH]2)[C@]2(O)[C@@]3(C)C[C@@]4(O)O[C@@]5([C@H](O)[C@@H](C)CC[C@]35O)[C@]2(O)[C@]41C` gave an activity, negative = inhibition of 9.77% [at 11.4 µM].
`c1cc(C2N3CCCN2CC3)ccn1` (configuration not stated) gave an activity, negative = inhibition of 15.8% [at 11.4 µM].
In the case of `CN[C@H](Cc1ccccc1)c1cccc(OC)c1O`, the AC50 is reported as 0.0398 µM (active).
In the case of `Nc1ncnc2c1ncn2[C@@H]1O[C@@H](COP(=O)(O)CP(=O)(O)OP(=O)(O)O)[C@H](O)[C@@H]1O`, the “activity, negative = inhibition” value is reported as -5.92%.
`CCCN(CCC)CCc1cccc2c1CC(=O)N2` was tested, and the AC50 was 3.16 µM (active).
With `C=C1[C@@H](O)C2C=CC[C@H](C)C(=O)[C@@](C)(O)C=C[C@@H](OC(C)=O)[C@@]23C(=O)N[C@H](Cc2ccccc2)[C@@H]3[C@@H]1C` (some centres not stated) the AC50 was “inactive”.
With `CC[C@@]1(c2ccc(N)cc2)CCC(=O)NC1=O` the AC50 was “inactive”.
In the case of `CC(C)Oc1cccnc1N(C)C1CCN(Cc2ccccc2)CC1`, the AC50 is reported as 7.94 µM (active).
For `Cn1c(O)c(C(c2ccccn2)c2c(O)n(C)c(=S)n(C)c2=O)c(=O)n(C)c1=S`, the “activity, negative = inhibition” value was 16.6%.
For `Oc1ccc2c3c1O[C@@H]1c4[nH]c5c(c4C[C@@]4(O)[C@@H](C2)N(CC2CC2)CC[C@]314)C[C@]1(O)[C@@H]2Cc3ccc(O)c4c3[C@@]1(CCN2CC1CC1)[C@H]5O4`, the “activity, negative = inhibition” value was -4.66%.
For `O=C(Nc1cccc(C(F)(F)F)c1)c1cccn(Cc2ccc3c(c2)OC(F)(F)O3)c1=O`, the “activity, negative = inhibition” value was 11.6%.
Work on `CC(=O)O[C@H]1CC[C@@]2(C)[C@@H](CC[C@H]3[C@H]2CC(=O)[C@@]2(C)[C@@H]3C[C@H]3CC(C)=CC(=O)[C@H]32)C1` yielded an activity, negative = inhibition of 2.72% [at 11.4 µM].
For `S=C(Nc1ccc(Cl)cc1)NC1CC2CCCC(C1)N2C1CCCC1` (configuration not stated), the AC50 was 0.501 µM (active).
With `CCc1ccccc1NC(=O)NC1CC2CCC(C1)N2Cc1cccs1` (configuration not stated) the AC50 was 6.31 µM (active).
In the case of `CC(C)[C@H](CO)Nc1nc(Nc2cccc(Cl)c2)c2ncn(C(C)C)c2n1`, the AC50 is reported as “inactive”.
For `C[C@@]12CC[C@@H]3c4ccc(O)cc4C[C@H](CCCCCCCCCS(=O)CCCC(F)(F)C(F)(F)F)[C@H]3[C@@H]1CC[C@@H]2O` (some centres not stated), the “activity, negative = inhibition” value was -5.58%.
With `C[C@@H]1O[C@H]1P(=O)(O)O` the “activity, negative = inhibition” value was 19.4%.
In the case of `O=C(O)C(=O)Cc1ccc2c(c1)OCO2`, the activity, negative = inhibition is reported as -12.2% [at 11.4 µM].
